Measured values taken from PubChem BioAssay AID1159580 (chemical genetic matrix, 2015).
Several values for one entry are separate records, joined by “and”; a condition that tells them apart may be missing. Equal entries are not always repeated. Among all 5,500 compounds or so, about 2,000 (36%) were called active. Inconclusive results (about 18%) are left out. No stated cut-off is given here; in the data, active means normalized growth mostly below about 0.91 (no sharp cut-off); inconclusive means no clear call, values can overlap the other calls; inactive means mostly above about 0.92. Some of the results follow.

Assay: chemical genetic growth profiling, strain panel (AID 1159580);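 further: tested at 20 µM; growth read once vehicle control cultures reached saturation at 30 °C; 1 = growth at the plate median or of vehicle wells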
Conditions: S. cerevisiae deletion strains, growth OD

Measured: normalized growth

Cc1ccc(S(=O)(=O)NC(=O)NN2CCCCCC2)cc1
inactive: locus YAL013W, strain DEP1, stronger effect = lower value 0.996 | locus YAL021C, strain ccr4, stronger effect = lower value 0.999 | locus YAL026C, strain drs2, stronger effect = lower value 0.974 | locus YAL030W, strain snc1, stronger effect = lower value 0.991 | locus YAL040C, strain CLN3, stronger effect = lower value 1.05 | locus YBL061C, strain skt5, stronger effect = lower value 0.986 | locus YBR009C, strain hhf1, stronger effect = lower value 0.994 | locus YBR021W, strain FUR4, stronger effect = lower value 0.986 | locus YBR023C, strain chs3, stronger effect = lower value 0.981 | locus YBR171W, strain sec66, stronger effect = lower value 0.99 | locus YBR229C, strain ROT2, stronger effect = lower value 0.995 | locus YBR231C, strain swc5, stronger effect = lower value 0.999 | locus YBR279W, strain paf1, stronger effect = lower value 0.994 | locus YCL011C, strain gbp2, stronger effect = lower value 0.987 | locus YCL016C, strain dcc1, stronger effect = lower value 0.953 | locus YCL029C, strain bik1, stronger effect = lower value 0.99 | locus YCL061C, strain MRC1 (second series), stronger effect = lower value 0.998 | locus YCL069W, strain vba3, stronger effect = lower value 0.986 | locus YCR088W, strain abp1, stronger effect = lower value 0.984 | locus YDL005C, strain med2, stronger effect = lower value 0.989 | locus YDL035C, strain GPR1, stronger effect = lower value 0.997 | locus YDL040C, strain nat1, stronger effect = lower value 0.991 | locus YDL074C, strain BRE1, stronger effect = lower value 1.06 | locus YDL101C, strain DUN1, stronger effect = lower value 0.997 | locus YDL134C, strain PPH21, stronger effect = lower value 0.987 | locus YDL185W, strain tfp1, stronger effect = lower value 0.983 | locus YDL192W, strain arf1, stronger effect = lower value 0.988 | locus YDR001C, strain nth1, stronger effect = lower value 0.986 | locus YDR069C, strain doa4, stronger effect = lower value 1 | locus YDR101C, strain arx1, stronger effect = lower value 0.989 | locus YDR137W, strain rgp1, stronger effect = lower value 0.932 | locus YDR150W, strain NUM1, stronger effect = lower value 1 | locus YDR159W, strain sac3, stronger effect = lower value 0.969 | locus YDR162C, strain NBP2, stronger effect = lower value 0.999 | locus YDR195W, strain ref2 0.996 | locus YDR297W, strain sur2, stronger effect = lower value 1 | locus YDR318W, strain mcm21, stronger effect = lower value 0.977 | locus YDR334W, strain swr1, stronger effect = lower value 0.978 | locus YDR335W, strain msn5, stronger effect = lower value 0.973 | locus YDR363W, strain ESC2, stronger effect = lower value 1.01 | locus YDR388W, stronger effect = lower value 0.985 | locus YDR392W, strain spt3, stronger effect = lower value 0.861 | locus YDR502C, strain sam2, stronger effect = lower value 0.991 | locus YEL003W, strain gim4, stronger effect = lower value 1.01 | locus YEL037C, strain rad23, stronger effect = lower value 0.975 | locus YEL061C, strain CIN8 (second series), stronger effect = lower value 1 | locus YEL061C, strain CIN8, stronger effect = lower value 1 | locus YER002W, strain NOP16, stronger effect = lower value 1 | locus YER015W, strain faa2, stronger effect = lower value 1 | locus YER016W, strain bim1, stronger effect = lower value 0.976 | locus YER110C, stronger effect = lower value 0.988 | locus YER111C, strain swi4, stronger effect = lower value 0.987 | locus YER155C, strain BEM2 (second series), stronger effect = lower value 0.972 | locus YER155C, strain BEM2, stronger effect = lower value 0.988 | locus YER167W, strain BCK2, stronger effect = lower value 0.984 | locus YFR010W, strain ubp6, stronger effect = lower value 1.02 | locus YGL078C, strain dbp3, stronger effect = lower value 0.987 | locus YGL086W, strain mad1, stronger effect = lower value 0.999 | locus YGL167C, strain pmr1, stronger effect = lower value 0.992 | locus YGL173C, strain kem1, stronger effect = lower value 0.998 | locus YGL227W, strain vid30, stronger effect = lower value 1.01 | locus YGL240W, strain doc1, stronger effect = lower value 1 | locus YGL248W, strain PDE1, stronger effect = lower value 1 | locus YGL253W, strain hxk2, stronger effect = lower value 1.02 | locus YGR078C, strain PAC10, stronger effect = lower value 1.04 and 0.986 | locus YGR135W, strain pre9, stronger effect = lower value 0.965 | locus YGR229C, strain SMI1, stronger effect = lower value 1.01 and 1.05 | locus YGR252W, strain gcn5, stronger effect = lower value 0.96 | locus YHR013C, strain ard1, stronger effect = lower value 0.966 | locus YHR027C, strain rpn1, stronger effect = lower value 1 | locus YHR030C, strain SLT2, stronger effect = lower value 0.992 and 1.02 | locus YHR079C, strain IRE1 (second series), stronger effect = lower value 0.988 | locus YHR079C, strain IRE1, stronger effect = lower value 1.02 | locus YHR094C, strain hxt1, stronger effect = lower value 0.98 | locus YHR129C, strain ARP1, stronger effect = lower value 0.993 | locus YHR142W, strain chs7, stronger effect = lower value 0.986 | locus YHR200W, strain rpn10, stronger effect = lower value 0.984 | locus YIL066C, strain RNR3, stronger effect = lower value 1 | locus YIL073C, strain SPO22, stronger effect = lower value 0.925 | locus YIL125W, strain kgd1, stronger effect = lower value 0.982 | locus YIR030C, strain dcg1, stronger effect = lower value 0.978 | locus YJL092W, strain hpr5, stronger effect = lower value 0.991 | locus YJL095W, strain BCK1 (second series), stronger effect = lower value 0.982 | locus YJL095W, strain BCK1, stronger effect = lower value 1.03 and 1.02 | locus YJL115W, strain asf1, stronger effect = lower value 0.979 | locus YJL129C, strain trk1, stronger effect = lower value 0.952 | locus YJL134W, strain LCB3, stronger effect = lower value 0.995 | locus YJL154C, strain vps35, stronger effect = lower value 0.989 | locus YJL164C, strain tpk1, stronger effect = lower value 0.991 | locus YJL166W, strain qcr8, stronger effect = lower value 0.997 | locus YJL168C, strain set2, stronger effect = lower value 0.987 | locus YJL187C, strain SWE1 (second series), stronger effect = lower value 1.02 | locus YJL187C, strain SWE1, stronger effect = lower value 0.992 | locus YJR043C, strain POL32, stronger effect = lower value 1.02 | locus YJR066W, strain TOR1, stronger effect = lower value 0.948
